PubChem BioAssay (NCI)
About 79,000 compounds went through this panel and 15% of them were active in at least one assay; those are over-represented in the sample as a whole. A number with no mark means an inactive call. Active and inactive are the calls of the source. Rule as the data show it: active = growth inhibition above about 70%; inactive = the rest.

Assay: NCI Yeast Anticancer Drug Screen. Data for the bub3 strain (AID 167)
Details: S. cerevisiae bub3 mutant strain, at 5.0 µM (retest, dose inferred, filed as 0.5), hits give high values
How it was run: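 Screening used yeast with an engineered genetic alteration affecting cell cycle control. Compound-exposed cultures were compared with vehicle cultures, and reduced growth was taken as inhibition.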

First: COc1ccc2c(Cc3cc(Cl)ccc3O)cncc2c1O
Second: CCOC(=O)c1ccc(N=Cc2cc(Cl)cc(Cl)c2O)cc1
The growth inhibition of the first is lower: -2% for the first, 62% for the second.

Compared with `Cc1ccc(NNC2=NC(=S)NC(=O)C2)cc1`, `COc1ccc(NC(=O)CSC(N)=O)cc1` is lower in growth inhibition: 9% for the first, 3% for the second.

Going from `CC#CC(=O)Nc1ccccc1CC(c1c[nH]c2ccccc12)c1c[nH]c2ccccc12` to `CCC(=O)c1cc2ccccc2c2ccccc12`, the growth inhibition falls from 32% to 5%.

Going from `COC(=O)c1c2oc3c(C(=O)OC)cccc3nc-2cc(N)c1=O` to `CCN(CC)CCNc1ccc(C)c2sc3c(OC)cccc3c(=O)c12`, the growth inhibition falls from 49% to -1%.

Compared with `CCCCCC(=O)NNc1ccccc1`, `CCCCCC(CN(C)C)C(O)/C=C\c1ccccc1` (stereo not given) is lower in growth inhibition: 9% for the first, -2% for the second.

Compared with `CN(C)CCNc1ccc2nnn3c4ccc(O)cc4c(=O)c1c23`, `Oc1ccc2c(ccc3ccccc32)c1` is lower in growth inhibition: 18% for the first, 4% for the second.

First: COc1ccc2c(c1)C(=O)C[C@@H]1[C@](C)(C#N)CCC[C@]21C
Second: CC1(CO)CCCC2(C)C3=C(CCCC3)CCC12 (stereo not given)
The growth inhibition of the first is higher: 5% for the first, -67% for the second.

First: O=C1OCCCOC(=O)c2cc(ccc2O)OCC#CC#CCOc2ccc(O)c1c2
Second: NC(=Nc1ccccc1)c1ccc2c(c1)c1c(n2Cc2ccccc2)CCCC1
The growth inhibition of the first is higher: 2% for the first, -2% for the second.

Going from `Nc1nc(Cl)cc(NCC2(CO)CC(CCCc3ccccc3)C2)n1` (stereo not given) to `CCOC(=O)Nc1cc(NC(C)/C(=N/O)c2ccccc2)c([N+](=O)[O-])c(N)n1` (stereo not given), the growth inhibition falls from 15% to -10%.

Compared with `NNC(=S)Nc1ccccc1`, `NC(=S)N/N=C/c1cn(CCCl)c2ccccc12` is lower in growth inhibition: 1% for the first, -11% for the second.

Compared with `CC(C(=O)N1C(=O)N(C(=O)C(C)C(O)c2ccccc2)C(c2ccccc2)C1c1ccccc1)C(O)c1ccccc1` (stereo not given), `[Cl-].[La+3].[O-]/N=C(\c1ccccc1)c1ccccn1.[O-]/N=C(\c1ccccc1)c1ccccn1.[O-]/N=C(\c1ccccc1)c1ccccn1` is higher in growth inhibition: -18% for the first, 42% for the second.

First: C/C(=N\NC(=S)N1CCCC1)c1cnccn1
Second: Fc1cccc(CSc2ncnc3c2ncn3C2CCCS2)c1 (stereo not given)
The growth inhibition of the first is higher: 33% for the first, 1% for the second.

Compared with `N=C(N)c1ccc(OCCCCOc2ccc(N)cc2Cl)cc1`, `CC/C(=C(\CC)c1ccc(OCCN2CCOCC2)cc1)c1ccc(OCCN2CCOCC2)cc1` is higher in growth inhibition: 0% for the first, 59% for the second.

First: O=C(CCCl)Nc1cc2ccccc2oc1=O
Second: O=CNC(CCCC(=O)O)Cc1cc2ccccc2c2ccccc12 (stereo not given)
The growth inhibition of the first is higher: -4% for the first, -8% for the second.

Compared with `O=[N+]([O-])c1ccccc1N=Nc1c(O)[nH]c2cccc(C(F)(F)F)c12`, `O=C(N=Nc1cccc(Cl)c1)NNc1cccc(Cl)c1` is lower in growth inhibition: 47% for the first, -24% for the second.

Going from `CCCCCCCCC1OC1CCCCCCCC(=O)OCC1CO1` (stereo not given) to `C=C1CC2(CCCC3(CC(=C)C(=O)O3)C2(C)C)OC1=O` (stereo not given), the growth inhibition rises from -3% to 7%.

Going from `O=[N+]([O-])c1c(Cl)ccc2nsnc12` to `COC1=Nc2ccccc2S(=O)(=O)C=C1`, the growth inhibition rises from -49% to 11%.

Going from `COc1ccccc1NC(=O)/C(=C\N1C(=O)/C(=C/c2cc(OC)c(OC)c(OC)c2)SC1=S)C(C)=O` to `CCc1cccc(C(C)(C)C)c1NC(=S)/N=C/C(C(=O)c1ccccc1)=C(\O)c1ccccc1`, the growth inhibition rises from -21% to -12%.

First: O=C1C2C3C=CC(C3)C2C(=NS(=O)(=O)c2ccccc2)C2C3C=CC(C3)C12 (stereo not given)
Second: NN=C(CC(O)(C(F)(F)Cl)C(F)(F)Cl)CC(O)(C(F)(F)Cl)C(F)(F)Cl
The growth inhibition of the first is lower: -2% for the first, 6% for the second.

With `CC(C)(C)CC(C)(C)N[P+](NC(C)(C)CC(C)(C)C)(NC(C)(C)CC(C)(C)C)NC(C)(C)CC(C)(C)C` the growth inhibition was 96% (active).
In the case of `OC(CCN1CCOCC1)c1ccc(Sc2ccccc2)cc1` (stereo not given), the growth inhibition is reported as 88% (active).

Same assay, conditions: S. cerevisiae bub3 mutant strain, at 50.0 µM (retest, dose inferred, filed as 5.0), hits give high values

First: COc1ccc2c(Cc3cc(Cl)ccc3O)cncc2c1O
Second: CCN(CC)CCNc1ccc(C)c2sc3c(OC)cccc3c(=O)c12
The growth inhibition of the first is higher: 31% for the first, 11% for the second.

First: CC#CC(=O)Nc1ccccc1CC(c1c[nH]c2ccccc12)c1c[nH]c2ccccc12
Second: CCc1cccc(C(C)(C)C)c1NC(=S)/N=C/C(C(=O)c1ccccc1)=C(\O)c1ccccc1
The growth inhibition of the first is lower: 32% for the first, 48% for the second.

Going from `COC(=O)c1c2oc3c(C(=O)OC)cccc3nc-2cc(N)c1=O` to `CN(C)CCNc1ccc2nnn3c4ccc(O)cc4c(=O)c1c23`, the growth inhibition falls from 59% to 32%.

First: COc1ccc2c(c1)C(=O)C[C@@H]1[C@](C)(C#N)CCC[C@]21C
Second: COc1ccc(NC(=O)CSC(N)=O)cc1
The growth inhibition of the first is higher: 34% for the first, 25% for the second.

Compared with `O=C1OCCCOC(=O)c2cc(ccc2O)OCC#CC#CCOc2ccc(O)c1c2`, `O=C(CCCl)Nc1cc2ccccc2oc1=O` is lower in growth inhibition: -6% for the first, -10% for the second.

Compared with `Nc1nc(Cl)cc(NCC2(CO)CC(CCCc3ccccc3)C2)n1` (stereo not given), `O=CNC(CCCC(=O)O)Cc1cc2ccccc2c2ccccc12` (stereo not given) is lower in growth inhibition: 17% for the first, -4% for the second.

Compared with `NNC(=S)Nc1ccccc1`, `NC(=S)N/N=C/c1cn(CCCl)c2ccccc12` is higher in growth inhibition: -1% for the first, 56% for the second.

First: CCCCCC(CN(C)C)C(O)/C=C\c1ccccc1 (stereo not given)
Second: COc1ccccc1NC(=O)/C(=C\N1C(=O)/C(=C/c2cc(OC)c(OC)c(OC)c2)SC1=S)C(C)=O
The growth inhibition of the first is higher: -10% for the first, -12% for the second.

Going from `CCCCCCCCC1OC1CCCCCCCC(=O)OCC1CO1` (stereo not given) to `CC/C(=C(\CC)c1ccc(OCCN2CCOCC2)cc1)c1ccc(OCCN2CCOCC2)cc1`, the growth inhibition rises from -16% to 68%.

`O=C1C2C3C=CC(C3)C2C(=NS(=O)(=O)c2ccccc2)C2C3C=CC(C3)C12` (stereo not given) gave a growth inhibition of 4%.

In the case of `Cc1ccc(NNC2=NC(=S)NC(=O)C2)cc1`, the growth inhibition is reported as 97% (active).
For `CCCCCC(=O)NNc1ccccc1`, the growth inhibition was 95% (active).
In the case of `CCC(=O)c1cc2ccccc2c2ccccc12`, the growth inhibition is reported as 74% (active).
With `CCOC(=O)c1ccc(N=Cc2cc(Cl)cc(Cl)c2O)cc1` the growth inhibition was 96% (active).
In the case of `CC(C(=O)N1C(=O)N(C(=O)C(C)C(O)c2ccccc2)C(c2ccccc2)C1c1ccccc1)C(O)c1ccccc1` (stereo not given), the growth inhibition is reported as 96% (active).
With `CC(C)(C)CC(C)(C)N[P+](NC(C)(C)CC(C)(C)C)(NC(C)(C)CC(C)(C)C)NC(C)(C)CC(C)(C)C` the growth inhibition was 99% (active).
In the case of `C/C(=N\NC(=S)N1CCCC1)c1cnccn1`, the growth inhibition is reported as 97% (active).
In the case of `N=C(N)c1ccc(OCCCCOc2ccc(N)cc2Cl)cc1`, the growth inhibition is reported as 97% (active).
In the case of `CC1(CO)CCCC2(C)C3=C(CCCC3)CCC12` (stereo not given), the growth inhibition is reported as 95% (active).
For `O=[N+]([O-])c1ccccc1N=Nc1c(O)[nH]c2cccc(C(F)(F)F)c12`, the growth inhibition was 77% (active).
With `OC(CCN1CCOCC1)c1ccc(Sc2ccccc2)cc1` (stereo not given) the growth inhibition was 88% (active).
With `[Cl-].[La+3].[O-]/N=C(\c1ccccc1)c1ccccn1.[O-]/N=C(\c1ccccc1)c1ccccn1.[O-]/N=C(\c1ccccc1)c1ccccn1` the growth inhibition was 90% (active).
With `Fc1cccc(CSc2ncnc3c2ncn3C2CCCS2)c1` (stereo not given) the growth inhibition was 82% (active).
In the case of `O=[N+]([O-])c1c(Cl)ccc2nsnc12`, the growth inhibition is reported as 96% (active).
With `C=C1CC2(CCCC3(CC(=C)C(=O)O3)C2(C)C)OC1=O` (stereo not given) the growth inhibition was 96% (active).
In the case of `CCOC(=O)Nc1cc(NC(C)/C(=N/O)c2ccccc2)c([N+](=O)[O-])c(N)n1` (stereo not given), the growth inhibition is reported as 87% (active).
In the case of `O=C(N=Nc1cccc(Cl)c1)NNc1cccc(Cl)c1`, the growth inhibition is reported as 99% (active).
For `Oc1ccc2c(ccc3ccccc32)c1`, the growth inhibition was 88% (active).
For `COC1=Nc2ccccc2S(=O)(=O)C=C1`, the growth inhibition was 98% (active).
With `NC(=Nc1ccccc1)c1ccc2c(c1)c1c(n2Cc2ccccc2)CCCC1` the growth inhibition was 92% (active).
For `NN=C(CC(O)(C(F)(F)Cl)C(F)(F)Cl)CC(O)(C(F)(F)Cl)C(F)(F)Cl`, the growth inhibition was 100% (active).
